Source: PubChem BioAssay (several laboratories)
In the library only some 27% were active in any assay of this set; here they are far more common.
CYP2C9 inhib = inhibitors of human CYP2C9. P11712. CYP2C9 Supersomes, luciferin-H conversion, luminescence. inhibition, % at 5 µM. 96,000 compounds, 20% hits;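 active = blocking of liver enzyme CYP2C9 beyond about 50% at 5 µM, limit read from the data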
Pyk2 oligo antag = antagonists of human Pyk2 oligomerization; Q293 cells, Pyk2 FERM NanoBiT luminescence; active compounds read low; z-score (the deposit names both 25 µM and 10 µM); 99,000 compounds, 0.83% hits;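 active = Z-score of -3 or lower, scaled per plate to the spread of control and sample wells; inactive = z-score above -3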;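 note: negative z-score means lost luminescence so less FERM oligomerization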
CYP2C19 inhib = inhibitors of human CYP2C19. inhibition, % at 5 µM. AID 778. 96,000 compounds, 21% hits. CYP2C19 Supersomes, luciferin-H EGE luminescence, 30 min. P33261;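 active = CYP2C19 inhibition above a set limit at 5 µM in the primary screen, cut at about 50% in these data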
CYP2C19 act = activators of human cytochrome P450 2C19; P33261; 96,000 tested, under 10 active; activation factor at 5 µM; recombinant CYP2C19, luciferin-H EGE luminescence; active compounds read high; 0 = fully inhibited enzyme, 1 = untreated enzyme;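 active = activation factor of at least 2 at 5 µM in the primary screen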
CYP2C9 act = CYP2C9 (human) activation | P11712 | recombinant CYP2C9, luciferin-H conversion, luminescence; active compounds read high; factor 1 = untreated enzyme, 0 = blocked | activation factor at 5 µM | 96,000 compounds, 1.4% hits;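 active = activation factor of 2 or more for CYP2C9 at a 5 µM dose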
Cav32 inh = inhibitors of human Cav3.2 T-type calcium channel; O95180; Cav3.2-expressing cells, Fluo-4 calcium fluorescence FDSS; active compounds read low; B-score at 10 µM; 100,000 compounds, 4% hits; AID 449739;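 active = single-dose well whose peak fluorescence ratio is a statistical outlier from its plate by either plate-standardised score or position-corrected B-score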
Large screens that a line does not name were inactive.

CCOC(=O)c1c(NC(=O)Cc2cccs2)sc(C(=O)NC2CCCCC2)c1C	CYP2C9 inhib 71
CC(C)(C)c1ccc(C(=O)N2CCC(C(=O)NCc3ccncc3)CC2)cc1	CYP2C9 inhib 55.0
NC(=O)C1CCN(S(=O)(=O)c2cccc(C(=O)O)c2)CC1	none
COc1ccc(C(=O)CN2C(=O)c3ccccc3C2=O)c(OC)c1C	CYP2C9 inhib 71.7, CYP2C19 inhib 83.4, Cav32 inh -5.23
CCOc1cc(S(=O)(=O)Nc2ccc(Cl)cn2)ccc1Cl	none (no result: CYP2C9 inhib, CYP2C19 inhib, CYP2C19 act, CYP2C9 act)
CCOc1cc(/C=N/NC(=O)CN2CCCCC2)ccc1OCc1ccccc1	none
C=CCNC(=O)C1CC(=O)N(c2ccc(OCC(=O)Nc3ccc(Cl)c(C(F)(F)F)c3)cc2)C1 (centres undefined)	none
O=C(CCC(=O)NNC(=O)COc1ccccc1)NCc1ccccc1	none
CCOC(=O)CN1C(=O)N[C@@H](c2cccc(C(F)(F)F)c2)[C@@H](C(=O)OC)[C@H]1C	none (no result: CYP2C9 inhib, Pyk2 oligo antag, CYP2C19 inhib, CYP2C19 act, CYP2C9 act)
O=C1NCCN1CCNS(=O)(=O)c1ccc2ccccc2c1	none
CC1(C)NC(=O)N(CCCOc2ccc3c(c2)CCC3)C1=O	CYP2C19 inhib 90
